# Activity calls are given as the source filed them.
# Tests used:
# [1] = E. coli DRC41 culture turbidity changes, primary screen, E. coli filamentation inducer project, strain DRC41, OD650, 48 h (AID 1152);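 further: E. coli MC1000 strain DRC41 lacking acrAB efflux pump and sulA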; details: E. coli DRC41 (acrAB sulA), higher = more signal, called active from +8 up or from −8 down
# [2] = small-molecule binders of probe aLefty1, primary screen, biochemical, small-molecule microarray, 635/667 nm fluorescence (AID 1153); details: higher = more signal;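 further: score merges spot fluorescence with signal-to-noise ratio from the scanned slide images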
# [3] = PSAC antagonists in infected red cells, primary screen, cell-based, P. falciparum Indochina, OD700, 1 h (AID 1154); details: P. falciparum Indochina infected RBC osmotic lysis, higher = more signal, called active from +8 up or from −8 down
# [4] = PSAC antagonists in infected red cells, primary screen, cell-based, P. falciparum Indochina, OD700, 2 h (AID 1155);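 further: lysis reports solute entry through the parasite surface anion channel PSAC; channel blockers reduce lysis of infected cells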; details: P. falciparum Indochina infected erythrocytes, osmotic lysis OD700; higher = more signal, called active from +8 up or from −8 down
# [5] = osmotic lysis modulators in infected erythrocytes, primary screen, PSAC antagonist project, cell-based, P. falciparum Indochina, OD700, 3 h (AID 1156); details: higher = more signal, called active from +8 up or from −8 down
# [6] = PSAC antagonists in infected red cells, primary screen, cell-based, P. falciparum Indochina, OD700, 18 h (AID 1157); details: P. falciparum Indochina infected erythrocytes, osmotic lysis OD700, 18 h; higher = more signal, called active from +8 up or from −8 down
# [7] = modulators of S6 phosphorylation in cells, primary screen, cell-based, A549, cytoblot, luminescence, serum-stimulated (AID 1158); details: A549 phospho-S6 cytoblot, 5 h, higher = more signal;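 further: serum-stimulated A549 lung adenocarcinoma cells; signal is phosphorylated S6 detected by cytoblot immunostaining with HRP secondary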
# [8] = target: NADPH oxidase 2 (Homo sapiens) (UniProt P04839); experiment: NOX2-dependent H2O2 signal modulators, primary screen, NOX inhibitor project, cell-based, HEK293-NOX2, PMA-stimulated, Amplex Red fluorescence (AID 1159); details: 45 min, higher = more signal, called active from +8 up or from −8 down; further: test concentration not given here
# NADPH oxidase 2 (Homo sapiens), sequence (P04839 whole entry, looked up): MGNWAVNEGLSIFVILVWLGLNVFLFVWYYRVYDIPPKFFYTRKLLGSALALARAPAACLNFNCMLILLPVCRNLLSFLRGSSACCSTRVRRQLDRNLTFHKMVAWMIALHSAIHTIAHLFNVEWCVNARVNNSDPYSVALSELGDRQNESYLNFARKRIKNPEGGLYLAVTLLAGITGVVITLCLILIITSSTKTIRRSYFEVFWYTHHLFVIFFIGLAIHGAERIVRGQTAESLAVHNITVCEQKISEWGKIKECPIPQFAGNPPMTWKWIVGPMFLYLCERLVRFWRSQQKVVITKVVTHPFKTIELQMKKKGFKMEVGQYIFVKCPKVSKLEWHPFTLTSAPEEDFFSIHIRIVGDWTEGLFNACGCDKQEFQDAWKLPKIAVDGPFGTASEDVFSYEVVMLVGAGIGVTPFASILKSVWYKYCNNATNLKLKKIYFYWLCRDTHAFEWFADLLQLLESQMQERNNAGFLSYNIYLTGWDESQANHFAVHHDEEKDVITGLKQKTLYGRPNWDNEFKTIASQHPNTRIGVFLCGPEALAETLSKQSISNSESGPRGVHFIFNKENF
# [9] = target: NADPH oxidase 4 (Homo sapiens) (UniProt Q9NPH5); experiment: NOX4-dependent H2O2 signal modulators, primary screen, NOX inhibitor project, cell-based, HEK293-NOX4, tetracycline-induced, Amplex Red fluorescence (AID 1160); details: 45 min, higher = more signal, called active from +8 up or from −8 down
# NADPH oxidase 4 (Homo sapiens), sequence (Q9NPH5 whole entry, looked up): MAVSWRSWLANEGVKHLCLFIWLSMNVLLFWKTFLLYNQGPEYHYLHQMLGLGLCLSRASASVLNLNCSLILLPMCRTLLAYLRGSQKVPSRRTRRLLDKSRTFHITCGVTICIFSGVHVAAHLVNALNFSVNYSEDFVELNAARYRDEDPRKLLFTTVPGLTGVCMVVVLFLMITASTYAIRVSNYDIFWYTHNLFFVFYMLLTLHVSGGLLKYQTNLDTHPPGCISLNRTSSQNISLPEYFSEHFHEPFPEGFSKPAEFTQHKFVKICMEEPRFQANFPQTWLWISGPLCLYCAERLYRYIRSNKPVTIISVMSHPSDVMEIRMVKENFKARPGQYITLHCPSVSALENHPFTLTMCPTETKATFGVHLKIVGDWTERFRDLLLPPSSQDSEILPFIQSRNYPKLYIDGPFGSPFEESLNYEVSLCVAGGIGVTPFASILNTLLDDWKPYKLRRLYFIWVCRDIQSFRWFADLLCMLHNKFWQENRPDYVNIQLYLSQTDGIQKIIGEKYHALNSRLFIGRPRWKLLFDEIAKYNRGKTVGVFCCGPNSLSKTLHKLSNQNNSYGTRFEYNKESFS
# [10] = target: NADPH oxidase 5 (Homo sapiens) (UniProt Q96PH1); experiment: NOX5-dependent H2O2 signal modulators, primary screen, NOX inhibitor project, cell-based, HEK293-NOX5, Amplex Red fluorescence (AID 1161); details: HEK293-NOX5, ionomycin, 45 min, higher = more signal
# NADPH oxidase 5 (Homo sapiens), sequence (Q96PH1 whole entry, looked up): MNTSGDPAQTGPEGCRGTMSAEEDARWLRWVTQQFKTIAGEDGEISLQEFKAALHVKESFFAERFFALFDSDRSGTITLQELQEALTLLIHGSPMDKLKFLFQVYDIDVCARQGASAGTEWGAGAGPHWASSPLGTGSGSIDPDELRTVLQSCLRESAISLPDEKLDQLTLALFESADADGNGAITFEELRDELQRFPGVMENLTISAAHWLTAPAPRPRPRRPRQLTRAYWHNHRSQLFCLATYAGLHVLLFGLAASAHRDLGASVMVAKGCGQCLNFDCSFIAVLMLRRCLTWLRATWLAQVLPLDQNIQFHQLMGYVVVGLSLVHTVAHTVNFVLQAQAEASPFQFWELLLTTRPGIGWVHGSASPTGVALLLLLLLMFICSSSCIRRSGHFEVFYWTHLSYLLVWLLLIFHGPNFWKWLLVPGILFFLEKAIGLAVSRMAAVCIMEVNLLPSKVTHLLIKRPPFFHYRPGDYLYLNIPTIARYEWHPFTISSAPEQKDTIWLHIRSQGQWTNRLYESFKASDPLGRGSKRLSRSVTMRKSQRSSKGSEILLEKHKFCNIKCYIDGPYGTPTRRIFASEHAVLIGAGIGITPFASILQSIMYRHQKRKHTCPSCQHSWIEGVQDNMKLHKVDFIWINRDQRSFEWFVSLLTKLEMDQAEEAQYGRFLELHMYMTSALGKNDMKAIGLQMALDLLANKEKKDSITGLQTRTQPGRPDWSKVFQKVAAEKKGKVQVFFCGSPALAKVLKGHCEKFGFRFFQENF
# [11] = A549 cell viability effects, profiling panel, calcein-AM fluorescence, 48 h, basal (AID 1162); details: higher = more signal; further: test concentration not given here
# [12] = adipocyte viability effects, profiling panel, cell-based, 3T3-L1 adipocytes, calcein-AM fluorescence, 48 h, basal (AID 1163); details: 3T3-L1 adipocytes viability, higher = more signal; further: test concentration not given here
# [13] = HepG2 cell viability effects, profiling panel, calcein-AM fluorescence, 48 h, basal (AID 1164); details: higher = more signal; further: test concentration not given here
# [14] = MM1S cell viability effects, profiling panel, calcein-AM fluorescence, 48 h, basal (AID 1165); details: higher = more signal;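 further: viability of MM1S multiple myeloma cells under basal unstimulated conditions; test concentration not given here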
# [15] = basal RPMI8226 viability, no added stimulus, profiling panel, cell-based, calcein-AM fluorescence, 48 h, PK04 Diversity Set (AID 1166); details: RPMI8226 myeloma viability, higher = more signal;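 further: cells grown under basal conditions without added stimulus; test concentration not given here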
# [16] = basal HepG2 mitochondrial membrane potential changes, profiling panel, cell-based, JC-1 fluorescence, 24 h, 100 nL compound (AID 1167); details: higher = more signal; further: test concentration not given here
# [17] = basal 3T3-L1 adipocyte mitochondrial potential changes, profiling panel, cell-based, JC-1 fluorescence, 3T3-L1 adipocytes, 24 h, 100 nL compound (AID 1168); details: JC-1 mitochondrial fluorescence, higher = more signal, called active from +8 up or from −8 down; further: test concentration not given here
# [18] = basal RPMI8226 mitochondrial membrane potential changes, profiling panel, cell-based, JC-1 fluorescence, 24 h, 100 nL compound (AID 1169); details: RPMI8226 myeloma, JC-1 mitochondrial potential fluorescence, higher = more signal; further: test concentration not given here
# [19] = basal MM1S mitochondrial membrane potential changes, profiling panel, cell-based, JC-1 fluorescence, 24 h, 100 nL compound (AID 1170); details: higher = more signal; further: test concentration not given here
# [20] = A549 lung cancer cell viability effects, profiling panel, resazurin fluorescence, 24 h, PK04 Diversity Set (AID 1171); details: higher = more signal, called active from +8 up or from −8 down; further: test concentration not given here
SMILES,z-score [1],composite z-score [2],z-score [3],z-score [4],z-score [5],z-score [6],z-score [7],z-score [8],z-score [9],z-score [10],z-score [11],z-score [12],z-score [13],z-score [14],z-score [15],z-score [16],z-score [17],z-score [18],z-score [19],z-score [20]
[N-]=[N+]=NCc1ccccc1C[C@@]1(C(=O)N2CCCCC2)N=C(c2ccc(OCCCO)cc2)O[C@@H]1c1ccccc1N=[N+]=[N-],0.842 (inactive),-0.126,31.2 (active),30.4 (active),2.6 (inactive),3.27 (inactive),-0.0417,1.2 (inactive),-0.0332 (inactive),-1.27,-0.0222,1.03,0.471,-3.11,-3.21,0.821,0.636 (inactive),-1.25,-1.14,0.0861 (inactive)
CN(C)C(=O)[C@]1(CCC(=O)OC(C)(C)C)N=C(c2ccc(OCCCO)cc2)O[C@@H]1c1ccccc1,0.94 (inactive),0.217,22.5 (active),6.32 (inactive),-0.0962 (inactive),0.84 (inactive),-0.408,1.24 (inactive),0.419 (inactive),-0.229,1.13,-0.0645,0.41,0.387,-0.014,0.101,0.756 (inactive),-0.368,0.211,0.534 (inactive)
CCOC(=O)C[C@H]1[C@H](OC(=O)Cc2ccc3c(c2)OCO3)[C@@H](NC(=O)Cc2ccc(OC)cc2)c2cc(OCCCO)ccc2N1C(=O)c1ccccc1,1.53 (inactive),0.0903,1.8 (inactive),0.263 (inactive),-0.729 (inactive),-0.33 (inactive),-0.295,-1.25 (inactive),0.689 (inactive),0.267,0.208,-0.0437,0.547,1.08,0.192,0.873,-1.1 (inactive),0.192,-0.606,-0.0709 (inactive)
CC(C)NC(=O)[C@@]1(C)c2ccccc2C(=O)N(C(C)C)[C@H]1c1ccc(CO)cc1,-0.508 (inactive),-0.0699,1.21 (inactive),0.547 (inactive),0.702 (inactive),0.255 (inactive),0.0605,-0.0231 (inactive),0.375 (inactive),0.222,-0.619,0.545,-0.335,0.608,0.0593,0.313,-0.527 (inactive),0.713,1.32,-0.271 (inactive)
C=C(CCCC)C(=O)CC[C@@H](OC(=O)c1cccnc1)c1ccccc1OCCO,0.225 (inactive),-0.101,22.3 (active),5.38 (inactive),0.88 (inactive),0.871 (inactive),0.315,-1.73 (inactive),-0.158 (inactive),-1.44,-0.528,0.101,-0.14,-3.21,-2.92,0.0547,0.361 (inactive),-0.754,-1.33,0.335 (inactive)
C=CCOC(=O)[C@@H]1[C@H]2C(=O)O[C@H](c3ccccc3)[C@H](c3ccccc3)N2[C@H](c2ccc(OCCOC(=O)[C@H]3C[C@H]4C(=O)N[C@@H](CCCCN(C)C)C(=O)N4[C@H]3c3cccc(OCCO)c3)cc2)[C@@]12C(=O)Nc1ccc(I)cc12,-0.142 (inactive),0.0665,1.19 (inactive),1.16 (inactive),-1.08 (inactive),0.865 (inactive),-0.714,1.53 (inactive),1.18 (inactive),1.29,0.0169,-0.859,-0.102,-0.671,-0.654,-0.89,1.12 (inactive),-0.374,-1.19,-0.299 (inactive)
CCCC[C@@H]1C[C@H]1[C@@H](NC(=O)c1cccnc1)c1ccc(-c2ccccc2)cc1,-2.22 (inactive),-0.105,3.12 (inactive),0.818 (inactive),0.219 (inactive),0.445 (inactive),-0.0675,-1.01 (inactive),-1.52 (inactive),0.353,-1.42,-0.438,-0.886,-1.14,-2.21,-0.608,-1.18 (inactive),-0.642,-1.13,3.07 (inactive)
C=CC[C@@]12N=C(c3ccc(OCCCO)cc3)O[C@@H]1c1ccccc1N(CCS(=O)(=O)c1ccccc1)C2=O,-0.309 (inactive),0.199,33.3 (active),28.5 (active),3.7 (inactive),8.56 (active),0.766,-1.55 (inactive),0.599 (inactive),-1.91,0.4,0.962,1.05,-1.41,-1.02,0.381,2.23 (inactive),-0.899,-1.22,-1.54 (inactive)
CC(=O)N1Cc2ccccc2C[C@]2(N=C(c3ccc(OCCCO)cc3)O[C@@H]2c2ccccc2)C1=O,1.23 (inactive),-0.0536,26 (active),16.1 (active),1.17 (inactive),3.32 (inactive),0.463,-1.31 (inactive),0.13 (inactive),-1.9,-1.07,0.749,-0.351,-2.28,-3.5,0.462,-0.202 (inactive),-0.954,-0.637,-2.76 (inactive)
Cc1ccc(F)cc1S(=O)(=O)N[C@@H]1CCN(Cc2ccc(OC(C)C)cc2)C1,-19.2 (active),-0.186,2.14 (inactive),0.45 (inactive),-0.11 (inactive),0.673 (inactive),-0.157,-0.681 (inactive),-0.987 (inactive),-1.62,0.0197,-0.382,-0.867,-2.58,-0.974,-1.41,0.0582 (inactive),0.0721,-1.87,-0.26 (inactive)
O=C1NC(=O)C2C1C=CC(C(O)c1c(F)cccc1Cl)N2Nc1ccccn1 (stereo not given),-0.805 (inactive),0.245,-0.0298 (inactive),0.653 (inactive),-0.254 (inactive),0.828 (inactive),-1.1,-1.84 (inactive),-3 (inactive),-2.23,0.0619,-0.92,0.0038,0.312,-0.825,-1.05,-0.957 (inactive),-0.517,0.15,-0.609 (inactive)
CN(C)CCCNC(=O)[C@@H]1c2ccccc2C(=O)N(Cc2ccc(OC(F)(F)F)cc2)[C@H]1c1ccc(CO)cc1,0.532 (inactive),0.197,2.04 (inactive),0.81 (inactive),3 (inactive),0.891 (inactive),0.0342,0.799 (inactive),0.237 (inactive),1.44,1.71,1.91,-0.0979,0.584,-2.39,3.72,-0.463 (inactive),-0.114,-1.13,0.989 (inactive)
COCCCNC(=O)[C@]1(Cc2ccccc2N=[N+]=[N-])N=C(c2ccc(OCCCO)cc2)O[C@@H]1c1ccccc1N=[N+]=[N-],-0.279 (inactive),0.616,30.8 (active),28.7 (active),1.41 (inactive),7.56 (inactive),0.105,-1.23 (inactive),0.567 (inactive),1.71,-0.795,0.0826,-3.44,-3.52,-3.99,-0.892,1.03 (inactive),-1.17,-2.71,-2.56 (inactive)
O=c1cccc(-c2cccc(Cl)c2)o1,0.457 (inactive),-0.0057,25.8 (active),10.2 (active),-0.51 (inactive),1.27 (inactive),-0.717,-0.16 (inactive),-1.92 (inactive),-0.541,-1.09,-0.164,-0.0227,-0.345,-0.895,-0.687,0.308 (inactive),0.86,-0.024,0.0053 (inactive)
C=CCC(OC(C)=O)[C@@H]1[C@@H](N(Cc2cc3ccccc3o2)C(=O)c2ccc(C)cc2)c2cc(OCCCO)ccc2N1C(=O)Cc1ccc2ccccc2c1 (stereo not given in full),2.52 (inactive),-0.103,1.49 (inactive),0.434 (inactive),-0.884 (inactive),0.283 (inactive),0.866,0.597 (inactive),0.921 (inactive),2.32,2.34,0.133,1.18,-0.623,-0.802,3.42,-0.577 (inactive),0.0031,0.718,1.65 (inactive)
C=CCOC(=O)[C@@H]1[C@H]2C(=O)O[C@H](c3ccccc3)[C@H](c3ccccc3)N2[C@H](c2ccc(OCCOC(=O)[C@H]3C[C@H]4C(=O)N[C@@H](CC(C)C)C(=O)N4[C@H]3c3ccc(O)cc3)cc2)[C@@]12C(=O)Nc1ccc(I)cc12,0.715 (inactive),0.0278,2.42 (inactive),1.47 (inactive),0.946 (inactive),0.792 (inactive),0.171,1.75 (inactive),1.66 (inactive),1.36,0.15,0.325,1.02,0.38,1.08,-0.227,3.06 (inactive),-0.952,-0.838,-0.0756 (inactive)
CCCCN1CC=CC23O[C@@H]4C=CCOC(=O)[C@@H]4[C@H]2C(=O)N(CCCO)[C@@H]3C1=O (stereo not given in full),0.915 (inactive),-0.0075,-0.062 (inactive),-0.921 (inactive),0.836 (inactive),-1.43 (inactive),0.385,0.05 (inactive),-0.101 (inactive),-0.234,-0.117,1.11,-0.49,0.799,-0.304,-1.11,0.111 (inactive),-0.702,0.797,-1.28 (inactive)
C[C@H]1ON(c2ccc(C(=O)OC(C)(C)C)cc2)[C@@H](c2ccc(O)cc2)[C@@H]1C(=O)N1C(=O)OC[C@@H]1c1ccccc1,-0.569 (inactive),-0.0023,3.71 (inactive),0.622 (inactive),0.166 (inactive),0.428 (inactive),0.433,-0.414 (inactive),-0.254 (inactive),0.718,-0.674,0.97,-2.97,-2.72,-3.02,-2.36,-0.575 (inactive),-0.575,-2.36,-0.0657 (inactive)

# Source: PubChem BioAssay
